Source: PubChem
aSyn UTR act: Activators via SNCA 5'UTR binding, MLPCN; alpha-synuclein 5'UTR reporter, activators screen; activity score, % (tested at 7.5 µM), hits read low; 300,000 tested, 7.1% active; AID 1814, 2009; in the data active = activity score below about -60%
Starred values were filed as active, the others as inactive. These entries were drawn from the full list.

SMILES	aSyn UTR act
Oc1ccc(CNc2ccccc2F)c2cccnc12	87
Cn1nnnc1SCc1nnc(-c2ccc(Cl)cc2)o1	-75*
CC(C)OCCCNC(=S)NNC(=O)c1ccc(Cl)c(Cl)c1	-87*
CC(=O)c1ccc(NC(=S)NCCc2cccc(Cl)c2)cc1	-179*
C/C(=N\NC(=O)c1nn(C)c(C)c1Br)c1ccc(NC(=O)c2ccccc2F)cc1	-69*
O=c1c(O)c(-c2ccc(O)c(O)c2)oc2cc(O)cc(O)c12	-109*
COc1ccc(-c2c(C)nc3c(-c4ccccn4)cnn3c2N)cc1	-181*
O=C(NC(=S)Nc1ccc(CN2CCOCC2)cc1)c1ccc2c(c1)OCCO2	-116*
Nc1c(C(=O)NCc2ccco2)sc2nc3c(cc12)C(=O)CCC3	-94*
O=C1/C(=C/c2ccc(F)cc2)CCC1C1CCCC1 (stereo unspecified)	-133*
O=C(Nc1ccccc1C(F)(F)F)c1cc(-c2cccc(O)c2)on1	-142*
CC1(c2ccc([N+](=O)[O-])cc2)Nc2ccccc2S1 (stereo unspecified)	-83*
CC(C)CCNC(=O)c1ccc(Cl)c(N)c1	-81*
COc1cccc(N2CCN(C(=O)c3ccc4nc(N5CCCCC5)sc4c3)CC2)c1	-153*
CC1CCC/C(=N\Nc2ccc(Cl)c(C(=O)O)c2)C1 (stereo unspecified)	-98*
O=C(/C=C/c1cccc([N+](=O)[O-])c1)c1ccc([N+](=O)[O-])o1	71
COc1cc(/C=C2\SC(=S)N(CCC(=O)NC3CCCC3)C2=O)cc(OC)c1OC	-71*
CN1CCN(C(=O)c2ccc3c(c2)NC(=O)/C(=C/c2ccccc2)S3)CC1	-88*
Clc1ccccc1-c1nnc(-c2cccs2)o1	-215*
O=C(NN=C1CCCC1)c1n[nH]c2c1CCCC2	-73*
O=C(C[n+]1cc(-c2ccc(F)cc2)n2c1CCC2)c1cccs1	-144*
O=C(COc1ccc([N+](=O)[O-])cc1)NNC(=O)c1cccs1	-78*
CC(Cc1ccccc1)C(=O)Nc1ccc(Br)cc1 (stereo unspecified)	-81*
Cn1c(=O)c2nc(-c3ccccc3)oc2c2ccccc21	-69*
c1ccc(-c2cnnc(N3CCOCC3)n2)cc1	-110*
SMILES	aSyn UTR act
O=C(CSc1nccn1-c1ncc(C(F)(F)F)cc1Cl)c1ccc(Br)cc1	-195*
O=C(Nc1nc2c(Cl)cccc2s1)c1ccc(Br)o1	-131*
Cc1ccc(C(=O)NNc2cc(N3CCCC3)nc(N3CCCC3)n2)cc1	74
C=C(C)CNC(=O)c1ccc2nc(Cc3ccc(OC)cc3)oc2c1	-178*
CN(Cc1cccs1)C(=O)CCCc1c[nH]c2ccccc12	-133*
O=c1c2ccccc2cnn1CCOc1ccccc1	72
COc1cccc(-c2nnc(NC(=O)c3cccs3)s2)c1	-119*
Cc1c(C=O)c2cc(OCc3ccccc3)ccc2n1C	-76*
CCOC(=O)N/N=C(\C)c1cccs1	-67*
O=C(Nc1ccc(N2CCCC2)cc1)c1cccc(Cl)c1Cl	-100*
CN(C)/C=N/c1sc2c(c1C#N)CCCCC2	-124*
COc1cc2[nH]c(-c3ccc(C)cc3)cc(=O)c2cc1OC	-75*
O=[N+]([O-])c1ccc(/C=N/N2CCCCC2)cc1	-128*
COc1cc(/C=N/n2c(C)n[nH]c2=S)ccc1OCc1ccc(F)cc1	-114*
Cc1ccc(-c2cc3nc(C)cc(C)n3n2)cc1	-109*
CCc1ccc(C(=O)Nc2cc(C)ccc2F)s1	-143*
O=C(NNC(=O)c1ccc(-c2ccccc2)cc1)c1ccccc1	-64*
COc1ccc2c(c1OC)C(=O)N(c1ccc(F)cc1)C2	-159*
COc1cc2c(c(OC)c1OC)-c1ccc(OC)c(=O)cc1[C@@H](N(C)CC#CCO)CC2	87
CN(c1cccc(NC(=O)COc2ccc(Cl)cc2Cl)c1)S(C)(=O)=O	-131*
Cc1ccc(NC(=O)N2CCc3ccccc3C2)cc1	-212*
COc1cccc(NC(=O)Nc2nc(SC(C)(C)C)ns2)c1	-130*
COc1ccc(-n2cc(-c3ccccc3)nc2SC)cc1	-121*
CC(C)C(=O)Nc1nc(-c2ccc([N+](=O)[O-])cc2)cs1	-74*
O=C1/C(=C\c2ccco2)NC(=S)N1c1ccccc1	-84*
SMILES	aSyn UTR act
Cc1ccc2[nH]cc(/C=C/c3cc[n+](C)cc3)c2c1	65
O=C(CSc1ccc(-c2ccccc2)nn1)c1cccs1	-94*
CCCCCCCn1c2c(c(=N)c3c1CCC3)CCCC2	83
Oc1c(N=Nc2ccccc2)sc2ccccc12	-192*
Fc1ccc(Nc2nc(-c3ccncc3)cs2)cc1	-114*
CCN1CCN(Cc2ccc(NC(=O)c3ccc(C)c(NC(=O)c4c[nH]c5cc(C(F)(F)F)ccc5c4=O)c3)cc2C(F)(F)F)CC1	113
S=c1[nH]nc(C2CCCCC2)n1/N=C/C(Cl)=C\c1ccccc1	-75*
